Most compounds without a hit are left out; they make up all but 7.9% or so of the library.
HCMV inh = human cytomegalovirus inhibition; activity change, negative = inhibition, % at 57.5 µM; HFF cells, HCMV-luciferase reporter, 72 h; hits give low values; 410,000 tested, 4.5% active; in the data active means activity change below about -60%; inconclusive means no clear call, values can overlap the other calls; inactive means above about -39%
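HFF cells seeded 16 h at 37C, treated with compounds, infected with luciferase-reporter HCMV at MOI 1 PFU/cell; luciferase read at 72 h post infection, normalized to buffer-only and Salinomycin controls.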
FMDV inh = antivirals against foot and mouth disease virus; AID 1159524; 410,000 tested, 1.2% active; Potency, µM (doses to about 57.9 µM), without a hit: at the top dose activity change, negative = inhibition, hits mostly inhibitors; FMDV antiviral cell-based qHTS; calls by dose curve; tested in HEK293T cells; further: read-out not given here; potency means the concentration at half of the fitted maximal effect; nearly all actives have a fitted effect of over 45% in size
Lassa entry inh = inhibitors of Lassa virus binding or cell entry; Potency, µM (series often up to 37.9 µM), inactives show top-dose activity change, negative = inhibition, most hits filed as inhibitors; Lassa virus pseudotype entry inhibition, cell reporter; 300,000 tested, 1.2% active; calls by dose curve; tested in HEK293 cells; further: potency means the concentration at half of the fitted maximal effect; nearly all actives have a fitted effect of over 50% in size
MARV entry inh = inhibitors of Marburg virus binding or cell entry; 300,000 tested, 1.8% active; Marburg virus pseudotyped entry inhibition, cell reporter; AID 540276; Potency, µM (titrated, usually from 37.8 µM), inactives show top-dose activity change, negative = inhibition, hits mostly inhibitors; calls by dose curve; tested in HEK293 cells; further: potency means the concentration at half of the fitted maximal effect
HCV inh = HCV inhibition; Huh7.5.1 HCVcc-Cre infection, luciferase reporter, 44 h; Potency, µM (titrated, usually from 41.8 µM), inactives show top-dose activity change, negative = inhibition, most hits filed as inhibitors; 340,000 tested, 3.4% active; AID 651820; active means well fitted inhibition curve with a large enough effect; inconclusive means small, poorly fitted or top-dose-only effect, or another doubt; inactive means no such curve, though single readings can be large or run the other way; further: potency means the concentration at half of the fitted maximal effect
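After 44 h co-culture of compound, cells and HCVcc-Cre (~0.5 moi), substrate is added for 15 min at room temperature and luciferase measured over 15 sec. Cells were seeded at 1,000/well and pre-cultured 4 h.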
The depositor's hits bear a star; [ ] = remark or other dose. On the % scale 0 is the no-effect control and ±100 the full control effect.

For CCOC(=O)c1cccnc1SCC(=O)N(CC)c1cccc(C)c1 the results were HCMV inh inconclusive, FMDV inh -18%, Lassa entry inh -3%[46.1 µM], MARV entry inh -5% and HCV inh inconclusive.
`COC(=O)c1c(C)oc(C)c1S(=O)(=O)NCc1cccs1` gave HCMV inh -60*, FMDV inh 78% and HCV inh 9%.
Screening COC(=O)c1sccc1S(=O)(=O)N1CCN(c2cccc(C)c2C)CC1 returned HCMV inh 0, FMDV inh -24% and Lassa entry inh inconclusive.
Screening O=C(/C=C\c1ccccc1)Nc1ccc(NC(=O)c2ccco2)cc1 returned HCMV inh -101*, FMDV inh -21%, Lassa entry inh -27%, MARV entry inh -13%[14.2 µM] and HCV inh inconclusive.
`CC(N)COC(=O)C(CCCCN)NC(=O)Cc1c(-c2ccc3ccccc3c2)[nH]c2c1ccc1ccccc12` (stereo not given) gave FMDV inh -22%.
`COc1cc(=O)n2c(c1C(=O)N(C)Cc1nccs1)CCN(Cc1ccc(F)c(F)c1)CC2` gave FMDV inh -3%.
For COc1ccc(NC(=O)CCSc2ccc(C)cc2)cc1S(=O)(=O)Nc1ccccc1Cl the results were HCMV inh -33, FMDV inh -7%, Lassa entry inh 13µM*, MARV entry inh inconclusive and HCV inh inconclusive.
O=C(c1ccc(Br)cc1)N(Cc1nc2ccccc2c(=O)[nH]1)C1CCCC1 was read as HCMV inh -62*, FMDV inh 0%, Lassa entry inh inconclusive, MARV entry inh inconclusive and HCV inh inconclusive.
For Cc1c(C(=O)NCc2ccccc2Cl)sc2nc[nH]c(=O)c12 the results were HCMV inh -16, FMDV inh 9% and Lassa entry inh 5%[46.1 µM].
O=C(C1CCN(Cc2ccc(F)cc2)CC1)N1CCN(C/C=C/c2ccccc2)CC1 was read as HCMV inh inconclusive, FMDV inh -11%, Lassa entry inh inconclusive, MARV entry inh inconclusive and HCV inh inconclusive.
Screening CCCc1nc2cccnc2n1C1CCN(C(=O)Cn2nccc2C)CC1 returned FMDV inh 9%.
For Cn1nnc2cc(NC(=O)Nc3cccc(Cl)c3)ccc21 the results were HCMV inh -102*, FMDV inh 31% and HCV inh 0%.
Screening Cc1ccc(NC2=C(N3CCOCC3)C(=O)c3ccccc3C2=O)cc1 returned HCMV inh 4, Lassa entry inh inconclusive, MARV entry inh inconclusive and HCV inh inconclusive.
CC(C)c1ccc(Nc2nccc(-c3cnn4ncccc34)n2)cc1 was read as Lassa entry inh 11µM*.
Screening O=C(CSc1ccc(Cl)cc1)Nc1ncccn1 returned HCMV inh 12, FMDV inh -9%, Lassa entry inh 9%, MARV entry inh 21% and HCV inh 31%.
`Cc1ccc(-c2cc(C(=O)Nc3ccc(S(=O)(=O)N4CC(C)OC(C)C4)cc3)[nH]n2)c(O)c1` (stereo not given) gave HCMV inh inconclusive, FMDV inh -27%, Lassa entry inh -16%, MARV entry inh -9% and HCV inh 4%.
For O=C(Nc1ccc(Cl)cc1Cl)c1cccc(N2C(=O)C=CC2=O)c1 the results were HCMV inh -73*, FMDV inh -29%, MARV entry inh 2% and HCV inh -8%.
For CCCNc1nc2c(c(=O)n(C)c(=O)n2C)n1Cc1ccc(F)cc1 the results were HCMV inh -37, FMDV inh inconclusive and HCV inh 11µM*.
For CC(C)Cn1c(=O)c2sccc2n2c(CCCC(=O)N3CCC(N4CCCCC4)CC3)nnc12 the results were HCMV inh inconclusive, FMDV inh 25%, Lassa entry inh 28%[46.1 µM], MARV entry inh 25%[46.1 µM] and HCV inh -7%.
COC(=O)[C@H](C=C[C@H](C)Cc1cc(Br)cc(OCc2ccccc2)c1OC)OCc1ccccc1 was read as MARV entry inh -15%[14.2 µM].
Cn1c(=O)c2cc(C(=O)NC3CCCCCC3)sc2c2ccccc21 was read as HCMV inh -81*, FMDV inh -18%, Lassa entry inh -16%[46.1 µM] and MARV entry inh -3%[46.1 µM].
For CN(C)CCCN(C(=O)c1ccc2ccccc2c1)c1nc2cc3c(cc2s1)OCO3 the results were HCMV inh -62*, FMDV inh -9%, Lassa entry inh 8%[46.1 µM], MARV entry inh inconclusive and HCV inh inconclusive.
CCOC(=O)c1sc2nc(C)nc(SC(C)C(=O)N(C)c3ccccc3)c2c1C (stereo not given) was read as HCMV inh -64*, FMDV inh -17%, Lassa entry inh inconclusive, MARV entry inh inconclusive and HCV inh inconclusive.
For COCCCNc1ncnc2sc(C(=O)N3CCCCC3)c(C)c12 the results were FMDV inh -7%.
For Cn1nc(C(F)(F)F)c(/C=N/OC(=O)c2ccccc2)c1SCc1ccc(Cl)cc1 the results were HCMV inh -72*, FMDV inh -9%, Lassa entry inh 2%, MARV entry inh inconclusive and HCV inh inconclusive.
COc1ccc(OC)c(S(=O)(=O)N/N=C\c2c[nH]c3ccccc23)c1 was read as HCMV inh 12, FMDV inh 40%, Lassa entry inh inconclusive, MARV entry inh -13% and HCV inh 11µM*.
`COc1ccc(C(C)NC(=O)CN(c2cc(OC)ccc2OC)S(=O)(=O)c2ccccc2)cc1` (stereo not given) gave HCMV inh -7, FMDV inh -10%, Lassa entry inh 1%[46.1 µM] and MARV entry inh -16%[46.1 µM].
Cc1cccc(OCC(=O)Nc2ccc(S(=O)(=O)N3CCCC3)cc2)c1 was read as HCMV inh -21, FMDV inh inconclusive, Lassa entry inh -13%, MARV entry inh -26% and HCV inh -14%.
`COc1cc(C(=O)Nc2ccc3ccccc3c2)cc(OC)c1OC` gave HCMV inh 47, FMDV inh 20%, Lassa entry inh -11%[46.1 µM], MARV entry inh 1.4µM* and HCV inh inconclusive.
For CCOC(=O)c1c(NC(=O)c2ccc(S(=O)(=O)N(CCOC)CCOC)cc2)sc2c1CC(C)(C)NC2(C)C the results were HCMV inh inconclusive, FMDV inh 10% and Lassa entry inh -1%[46.1 µM].
COc1ccc(OC)c2sc(N(CCN(C)C)C(=O)/C=C/c3cccs3)nc12 was read as HCMV inh -85*, FMDV inh -20%, Lassa entry inh inconclusive, MARV entry inh inconclusive and HCV inh inconclusive.
Screening CCOc1ccc(OCC(=O)Nc2nnc3n2CCS3)cc1 returned HCMV inh 2, FMDV inh -15% and Lassa entry inh inconclusive.
Screening CC(C)OCCCNC(=O)c1ccc2c(c1)N(Cc1c(F)cccc1Cl)C(=O)c1ccccc1S2 returned HCMV inh inconclusive, FMDV inh -17%, Lassa entry inh inconclusive and MARV entry inh inconclusive.
For O=C(c1cccc(C(F)(F)F)c1)C1CCCN(C(=O)c2cc(C3CC3)[nH]n2)C1 (stereo not given) the results were HCMV inh -67*, FMDV inh -29% and HCV inh inconclusive.
